The panel holds about 79,000 compounds, 15% with a hit somewhere; the sample as a whole holds those more often. Active and inactive are the calls of the source. No stated cut-off is given here; in the data, active means growth inhibition above about 70%; inactive means the rest.
What was measured:
[1] = NCI Yeast Anticancer Drug Screen. Data for the rad50 strain (AID 155);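 further: 0% = growth of vehicle-only cultures of the same strain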; details: S. cerevisiae rad50 strain growth inhibition; at 50.0 µM; hits give high values
Summary of the method: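 Genetically altered yeast (DNA repair pathway); compound treatment; growth inhibition vs vehicle ctrl.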

[2] = NCI Yeast Anticancer Drug Screen. Data for the mec2-1 strain (AID 157); details: S. cerevisiae mec2-1 strain, at 50.0 µM, hits give high values
Summary of the method: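 mec2-1 yeast strain, carrying an alteration in DNA damage repair or cell cycle control, was exposed to compounds; growth inhibition was measured relative to vehicle-treated controls.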

[3] = NCI Yeast Anticancer Drug Screen. Data for the sgs1 mgt1 strain (AID 161);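 further: 0% = growth of cultures given vehicle only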; details: S. cerevisiae sgs1 mgt1 strain, at 50.0 µM, hits give high values
Summary of the method: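 Compounds are added to genetically altered yeast, and growth is compared with cultures given vehicle alone to give percent inhibition.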

[4] = NCI Yeast Anticancer Drug Screen. Data for the cln2 rad14 strain (AID 165);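 further: 0% = growth equal to vehicle treated cultures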; details: S. cerevisiae cln2 rad14 strain, at 50.0 µM, hits give high values
Summary of the method: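 Yeast carrying cln2 and rad14 alterations (cell cycle control and DNA damage repair) were exposed to compounds. Growth inhibition was measured against vehicle-treated controls.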

[5] = NCI Yeast Anticancer Drug Screen. Data for the bub3 strain (AID 167); details: S. cerevisiae bub3 mutant strain, at 50.0 µM, hits give high values
Summary of the method: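 Yeast carrying a defined mutation is treated with each compound, and growth is compared with that of vehicle-exposed cells to give inhibition.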

[6] = NCI Yeast Anticancer Drug Screen. Data for the mlh1 rad18 strain (AID 175); details: S. cerevisiae mlh1 rad18 strain growth inhibition; at 50.0 µM; hits give high values
Summary of the method: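 Growth inhibition of the yeast strain was measured after compound exposure and expressed relative to vehicle-treated controls. The strain carries defined defects in DNA damage repair.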

Measured: growth inhibition

O=C(O)c1ccc(S(=O)(=O)N=Nc2c(O)[nH]c3ccccc23)cc1
inactive: [1] -6.6% | [2] -5.2% | [3] -35% | [4] -1.15% | [5] -37% | [6] -7.45%

COc1ccccc1CNCCCCCCNCCSSCCNCCCCCCNCc1ccccc1OC
inactive: [1] 6.55% | [2] 5.1% | [3] 7.4% | [4] -36.7% | [5] -2.35% | [6] 32.5%

CN1C(=O)C(O)C[C@@H]1c1ccc(F)cc1 (stereo partly specified)
inactive: [1] -5% | [2] 6.8% | [3] 12.7% | [4] 16.6% | [5] -0.25% | [6] -30.4%

CCCCCC(N)C(=O)O (stereo unspecified)
inactive: [1] 1.7% | [2] 6% | [3] -14.5% | [4] -22.1% | [5] -2.35% | [6] -17.9%

COc1ccc(Cc2cc(N=O)c(OC)cc2O)cc1
inactive: [1] -12.4% | [2] -7.3% | [3] 1.15% | [4] -21.5% | [5] -3.6% | [6] -10.7%

Cn1c(=O)c2c3ccccc3c(C(=O)c3ccccc3)n2c2ccccc21
inactive: [1] 38.4% | [2] 4.1% | [3] 27.4% | [4] 25.9% | [5] -1.25% | [6] 34.4%

CN1CC=C(C#CC(C)(C)O)CC1
inactive: [1] -13% | [2] -17.4% | [3] -0.65% | [4] 4.7% | [5] -5.9% | [6] -25.3%

O=C(O)c1ccccc1C(=O)NCc1ccc(Cl)cc1Cl
inactive: [1] -3.75% | [2] 22.6% | [3] 21.4% | [4] -7.3% | [5] 19.9% | [6] 38.8%

O=C(O)C1(Nc2ccc(Cl)cc2)CCCC1
inactive: [1] 14.3% | [2] -6.75% | [3] -12.6% | [4] -1.45% | [5] 9.65% | [6] 11.6%

CCOC(=O)CNC(=O)C(Cc1cnc[nH]1)NC(=O)OCc1ccccc1 (stereo unspecified)
inactive: [1] -1.9% | [2] -13.6% | [3] -8.6% | [4] -14.6% | [5] -6.7% | [6] -3.7%

CCNC(=O)C1CC2C=CC1C2 (stereo unspecified)
inactive: [1] -1.25% | [2] 2.1% | [3] 4.2% | [4] 12.6% | [5] 3.05% | [6] 1.5%

COc1ccc(C(=C(I)c2ccccc2)c2ccc(OC)cc2)cc1
inactive: [1] -31.6% | [2] -26.4% | [3] -11.4% | [4] -15.9% | [5] -25.4% | [6] -18.9%

COc1ccc(C(C)Nc2cc(OC)c(OC)c(OC)c2)cc1 (stereo unspecified)
inactive: [1] -20.2% | [2] -14.1% | [3] -3.15% | [4] 5.5% | [5] -10.3% | [6] -15.1%

Cc1ccc([N+](=O)[O-])c2c(NCCCN(C)C)ccnc12
inactive: [1] 42.2% | [2] 16.1% | [3] 20% | [4] 4.7% | [5] 13.2% | [6] 49.2%

CCCC1CC(=O)NC(=O)C1C(=O)OC(C)(C)C (stereo unspecified)
inactive: [1] -13.1% | [2] -0.2% | [3] -8.65% | [4] 11% | [5] 9.85% | [6] -47.4%

COCCOC(=O)c1ccccc1O
inactive: [1] 5.45% | [2] 13.8% | [3] 13.8% | [4] 2.95% | [5] -13.2% | [6] -1.25%

CCOC(=O)CNC(=O)CNC(=O)CNC(=O)CN
inactive: [1] 0.1% | [2] 2.5% | [3] 15.8% | [4] -20.4% | [5] -3.85% | [6] -16.6%

CN(C)C=Nc1cccc2cnccc12
inactive: [1] 24.7% | [2] 3.4% | [3] 14.5% | [4] 21.2% | [5] 13.1% | [6] -16.7%

COC(=O)/C=C/c1ccccc1
inactive: [1] 17.4% | [2] -14.3% | [3] -15.6% | [4] -1.2% | [5] -27.9% | [6] 19.4%

COc1nc2c(c(O)cn2C2OCC(OC(C)=O)C(OC(C)=O)C2OC(C)=O)c(=O)n1C (stereo unspecified)
inactive: [1] -1.65% | [2] -5.9% | [3] -25.8% | [4] -2.75% | [5] -1% | [6] 15.8%

C=CCSCC1Nc2cc(Cl)c(S(N)(=O)=O)cc2S(=O)(=O)N1C (stereo unspecified)
inactive: [1] 22.8% | [2] 12.8% | [3] 8.05% | [4] 20.1% | [5] -3.75% | [6] 2.25%

NS(=O)(=O)c1ccc(NC(=O)Nc2cccc(C(F)(F)F)c2)cc1
inactive: [1] 23.9% | [2] 2.55% | [3] 12.8% | [4] 12.3% | [5] 23.8% | [6] 9.85%

CCCC(=O)OC1C=C2N3C(=O)C4CC56C(=CC(OC(C)=O)C7OC75)N4C(=O)C3CC26C2OC12 (stereo unspecified)
active: [1] 83.3% | [2] 84.2% | [3] 89.7% | [4] 78.8% | [5] 76.3% | [6] 85.2%

OCCCCN1CCCCC1
inactive: [1] -1% | [2] -1.95% | [3] -13.2% | [4] 2.5% | [5] -0.85% | [6] -5.05%

N#Cc1c(NC(=S)NC(=O)c2ccccc2)nc2c(c1-c1ccccc1)CCCC2
inactive: [1] 28% | [2] 17.9% | [3] 30.1% | [4] 1.05% | [5] 17.4% | [6] 21.6%

O=C(O)c1ccccc1Oc1ccc([N+](=O)[O-])cc1[N+](=O)[O-]
inactive: [1] 4.3% | [2] 16.8% | [3] 32% | [4] -82% | [5] 26.8% | [6] 20.1%

O=C1CN(c2ccc(Cl)cc2)C(=O)CN1CCN1CC(=O)N(c2ccc(Cl)cc2)CC1=O
inactive: [1] -43.5% | [2] -10.3% | [3] -3.25% | [4] 10.6% | [5] -39.6% | [6] -23.6%

Cc1cc(Cl)c(Cl)cc1NC(=O)C(Br)C(Br)c1ccccc1 (stereo unspecified)
inactive: [4] 68.7%
active: [1] 75.8% | [2] 71.3% | [3] 74.3% | [5] 78.5% | [6] 82.2%

COc1ccccc1-c1ccc([N+](=O)[O-])cc1[N+](=O)[O-]
inactive: [1] 18.9% | [2] -5.7% | [3] -1.9% | [4] 8.65% | [5] 22.2% | [6] 14.8%

CC(C)c1ccc(OCC2CCCO2)cc1 (stereo unspecified)
inactive: [1] 37.4% | [2] 0.95% | [3] 39% | [4] 41.7% | [5] 28.9% | [6] 27.4%

Cn1cnc(N)c1C(N)=S
inactive: [1] 4.65% | [2] 7.5% | [3] -8.6% | [4] -8.55% | [5] 7.9% | [6] 1.1%

CC1CCCCN1C(CC(=O)c1ccccc1)C(=O)c1ccccc1 (stereo unspecified)
inactive: [1] 21.4% | [2] 24.1% | [3] 8.55% | [4] 17.1% | [5] 18.4% | [6] 38.7%

CC(N)(Cc1c[nH]c2ccccc12)C(=O)O (stereo unspecified)
inactive: [1] -13.3% | [2] -43.5% | [3] -16.1% | [4] -26.9% | [5] -15.8% | [6] -19.4%

CC(=O)Nc1ccc(C(=O)NN2C(=O)CSC2c2ccc(O)cc2)cc1 (stereo unspecified)
inactive: [1] -36% | [2] -36.1% | [3] -44.5% | [4] -15.7% | [5] -30.2% | [6] -49.7%

N#CNC(=Nc1ccccc1)[N](C#N)[Sn]([c]1ccccc1)([c]1ccccc1)[c]1ccccc1
active: [1] 98.7% | [2] 98.3% | [3] 99.2% | [4] 98.7% | [5] 96.5% | [6] 98.6%

Nc1nc(Cl)cc(Oc2ccc(Cl)cc2)n1
inactive: [1] 9.65% | [2] -17.6% | [3] 22.6% | [4] 2.5% | [5] 17% | [6] -30.6%

O=[N+]([O-])c1ccc(Cl)c(OCCCBr)c1
active: [6] 70.3%
inactive: [1] 10.3% | [2] 39.5% | [3] 48.6% | [4] 14.9% | [5] 57.2%

CC1OC(OCc2ccc(-c3ccccc3)cc2)CC(N)C1O (stereo unspecified)
inactive: [1] -1.9% | [2] 28.9% | [3] 24.6% | [4] -6.85% | [5] 29.6% | [6] 2.9%

CCc1cc(-c2cc(CC)on2)no1
inactive: [1] -3.3% | [2] -14.9% | [3] -12.4% | [4] -1.15% | [5] -19.2% | [6] 1.4%

COc1ccc(/C=N/NC(=O)C(=O)Nc2ccc(Cl)c([N+](=O)[O-])c2)cc1OC
inactive: [1] 2.15% | [2] -20.9% | [3] -0.65% | [4] 2.85% | [5] -4.1% | [6] -6.4%

COc1ccc(CCC2c3cc(OC)c(OC)cc3CCN2C)cc1OC (stereo unspecified)
inactive: [1] -41.5% | [2] -15.7% | [3] -6.75% | [4] 5.35% | [5] -19.9% | [6] -4.85%

From PubChem BioAssay (NCI)
